miR-21 reporter: qHTS Assay for Modulators of miRNAs and/orActivators of miR-21; HeLa miR-21 FLuc reporter, luciferase, 48 h; Potency, µM (doses to about 38.3 µM), without a hit: at the top dose activity change, positive = activation, usual class: activators; AID 2288, 2010; 340,000 tested, under 10 active;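 note: % of control where 0% means no effect; miR-21 action dims this reporter so a rising signal means less miR-21 action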
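Compounds were titrated across several concentrations (up to approximately 40 uM) and incubated 48 hours with HeLa miR-21-FLuc reporter cells (miR-21 target sequence downstream of FLuc, endogenous miR-21). Readout was firefly luciferase luminescence after lytic detection reagent.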
IL-2 act: qHTS of IL-2 Activators | IL-2 activation reporter assay, cell-based qHTS; stimulated with anti-CD3/CD4/CD28 beads; in transgenic mouse T cells | activation, % (series mostly up to about 46 µM) | hit rate 0.065% among 360,000 | AID 652025, 2013; in the data active = activation above about 50%; inconclusive = mostly about 30% to 49%; note: 0% is about no effect
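Unstimulated transgenic mouse T cells, 750 per well, received compound and, after 60 minutes, anti-CD3/anti-CD4 bead plus anti-CD28 stimulation. EGFP and DsRed were quantified after 18 hours.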
Nrf2 inh: Nrf2 qHTS screen for inhibitors | Potency, µM (series often up to 46 µM), for inactives: top-dose activity change, negative = inhibition, most hits filed as inhibitors | A549 ARE-Fluc reporter, luciferase luminescence, 18-24 h | hit rate 2.1% among 360,000; note: potency is the fitted concentration of half-maximal effect; % is set by controls: 0 for no effect and ±100 for the full control effect; nearly all actives have a fitted effect of over 60% in size
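A549 ARE_Fluc cells (5000/well, 5% FBS OPTI-MEM) pre-incubated 2 h, then treated with compounds 18-24 h at 37C/5% CO2 in concentration-response. CellTiter-Fluor viability read first; BugLite luciferase luminescence after 15 min at room temperature gives Nrf2 activity.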
Nrf2 ARE act: qHTS of Nrf2 Activators. AREc32 ARE-luciferase reporter (MCF7-derived line), luminescence, 24 h. Potency, µM (top dose mostly 46.1 µM), inactives show at the highest dose activation, most hits filed as activators. hit rate 0.31% among 410,000; note: potency is the fitted concentration of half-maximal effect; % of control where 0% means no effect; nearly all actives have a fitted effect of over 65% in size
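For detection, Steady-Glo was added and plates sat 30 min at RT; before that, AREc32_Fluc cells grown overnight in OPTI-MEM/5% FBS had been treated with 23 nL compound for 24 hr at 37 deg C.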
A549 viability: Nrf2 qHTS screen for inhibitors: counterscreen for cytotoxicity; A549 ARE-Fluc cells, CellTiter-Fluor viability, 18-24 h; Potency, µM (series often up to 46 µM), inactives show at the highest dose activity change, negative = cytotoxicity, hits mostly inhibitors; hit rate 0.16% among 390,000; AID 504648, 2011; note: potency is the fitted concentration of half-maximal effect; % is set by controls: 0 for no effect and ±100 for the full control effect
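A549 ARE_Fluc cells in 5% FBS OPTI-MEM were exposed to compounds in concentration-response for 18-24 h at 37 deg C. Viability was read by CellTiter-Fluor fluorescence (Ex 405/Em 525) after 30 min, before the luciferase read.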
ClpP mod: qHTS Assay for Activators of ClpP. ATP-dependent Clp protease proteolytic subunit (Bacillus subtilis (strain 168)), P80244. purified B. subtilis ClpP, FRET peptide cleavage, 20 min. Potency, µM (top dose mostly 57.5 µM), without a hit: at the top dose activity change, negative = active. hit rate 1.9% among 340,000; active = well fitted falling curve with a large enough effect; inconclusive = small, poorly fitted or top-dose-only effect; inactive = no such curve, though single readings can be large or run the other way; note: potency is the fitted concentration of half-maximal effect; the source files actives as falling curves though it sought activators and does not explain the sign; nearly all actives have a fitted effect of over 65% in size
Target sequence (P80244 whole entry, looked up): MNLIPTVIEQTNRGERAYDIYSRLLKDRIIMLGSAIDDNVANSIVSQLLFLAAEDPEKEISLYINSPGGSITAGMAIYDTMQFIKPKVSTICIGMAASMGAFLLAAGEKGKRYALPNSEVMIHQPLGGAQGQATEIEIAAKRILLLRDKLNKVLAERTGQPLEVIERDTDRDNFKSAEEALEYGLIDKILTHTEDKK
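ClpP 10 microg/mL final, pH 8 Tris/KCl buffer with BSA, glycerol, Tween-20; compound pinned in; FRET-FV substrate; RT 20 min; Ex320/Em430; ΔFRET vs ADEP 5.8 microM, DMSO, no enzyme.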
Numbers without * were called inactive; ? = inconclusive; / = not tested or not shown; ! = not active in a repeat; [ ] = another dose, or the depositor's remark. An excerpt weighted towards active compounds, which were near 3.7% of everything screened. Unless noted, calls come from the whole dose curve; as a rule, active = well fitted curve in the direction sought with a large enough effect; inconclusive = small, poorly fitted or top-dose-only effect, or another doubt; inactive = no such curve, though single readings can be large; an effect the other way counts as inactive or inconclusive.

SMILES | miR-21 reporter | IL-2 act | Nrf2 inh | Nrf2 ARE act | A549 viability | ClpP mod
CCCCOC(=O)c1ccc(N=Nc2c(C)c(C#N)c(O)[nH]c2=O)cc1 | -20.7% | 106.6* | -5.9% | 10.9% | -11.7% | 2.9%
O=C(NNC(=O)c1cc2ccccc2cc1O)Nc1ccc(Br)cc1 | -9.2% | -0.6 | 4.3% | -0.7% | -4.3% | 28.2µM*
COc1ccc(-c2cc3nc(C)c(CCC(=O)NCc4ccccc4Cl)c(C)n3n2)c(OC)c1 | 4.3% | / | -1.2% | -0.8% | -0.4% | 2.9%
Cc1ccc(CCNC(=O)CCn2nc(-c3ccc(C)cc3)ccc2=O)cc1 | -9.7% | / | / | 4.8% | 2.8% | -4.4%
COc1ccc(OCc2nnc(NC(=O)Nc3ccc(F)cc3)s2)cc1 | -0.3% | 1.1 | 0.3% | -1.0% | 10.9% | 1.3%
CC(Oc1ccc(-c2ccccc2)cc1)C(=O)N1CCOCC1 (stereo unspecified) | -18.3% | -0.5 | / | 3.7% | -6.1% | 25.1µM*
COCCCN1C(=O)C(=O)/C(=C(/O)c2ccc3c(c2)OCCO3)C1c1ccc(C(=O)OC)cc1 (stereo unspecified) | -3.6% | 1.9 | 3.1% | -0.4% | -8.2% | 31.6µM*
CCn1c(O)c(/C=N/N=C/c2ccc(OC)cc2)c2cc(C3=NNC(=O)CC3)ccc21 | -8.6% | 214.9* | -14.8% | 0.7% | -20.9% | /
COc1ccc(C2Nc3ccccc3C(=O)N2Cc2ccccc2)cc1COc1ccc(C)cc1 (stereo unspecified) | / | / | -8.3% | / | 1.5% | /
Cc1ccc(NC(=O)CSc2ncc3c(n2)-c2ccc(Cl)cc2N(C)S3(=O)=O)cc1F | -1.1% | / | ? | 1.1% | -1.9% | -20.3%
COc1ccc(Cn2c(SCc3ccc(C(=O)NCCc4ccccc4)cc3)nc3cccnc32)cc1 | -7.9% | / | -23.8% | 0.7% | -9.7% | 63.2%
Cc1ccc(NC(=O)c2ccc(F)cc2)cc1S(=O)(=O)N1CCCCCC1 | 29.2% | -0.3 | ? | 3.7% | -8.8% | /
CC1(C)S[C@@H]2[C@H](NC(=O)COc3ccccc3)C(=O)N2[C@@H]1C(=O)OCc1cccc2cccnc12 | / | / | / | / | / | 0.4%
O=C(Cn1c(-c2cccs2)cc2cc(F)ccc21)N1CCN(c2cccc(Cl)c2)CC1 | 0.8% | / | 5.5% | 3.5% | 1.3% | 28.2µM*
CCC1CCCCN1C(=O)CSc1nnc(-c2ccc(OC)c(OC)c2)o1 (stereo unspecified) | -1.0% | / | -28.3% | 0.0% | -5.9% | -11.1%
O=C(Cc1c(Cl)cccc1Cl)OCc1ccccn1 | -65.8% | -1.3 | 0.9% | 4.7% | 6.9% | /
O=C1CC(C(=O)Nc2ccc(O)c(C(=O)O)c2)C(c2ccccc2)O1 (stereo unspecified) | -5.3% | -0.2 | -6.7% | 0.0% | -7.3% | 25.1µM*
N#Cc1c(N)n(CCc2ccc(F)cc2)c2nc3ccccc3nc12 | 1.4% | -0.1 | ? | 3.8% | 18.9% | 31.6µM*
NC(N)=NC(=O)Cc1c(Cl)cccc1Cl | 7.5% | -0.3 | 8.2µM* | -0.3% | -9.3% | 0.6%
Cc1ccc2c(=O)c(C(=O)c3ccc(Cl)cc3)cn(CC(=O)Nc3ccc4c(c3)OCCO4)c2n1 | -13.2% | / | -8.9% | 0.4% | 2.7% | 0.7%
CC(C)(C)c1ccc(CSc2nnc(-c3ccccc3NC(=O)c3ccccc3)o2)cc1 | 1.8% | -0.2 | -15.6% | 2.5% | 13.0% | 28.2µM*
Cc1ccc(NS(=O)(=O)c2cccc(F)c2)cc1C | / | / | 4.1% | / | 7.3% | /
CCCSc1nc(-c2ccc(OC)cc2)cc(-c2ccccc2OC)c1C#N | 1.7% | / | -15.4% | 3.1% | -0.9% | 4.2%
COc1ccc(CCNC(=O)c2ccc(Cn3c(SCc4ccccc4)nc4cccnc43)cc2)cc1 | -1.0% | / | -15.2% | 1.1% | -9.9% | 31.6µM*
CC(C)(C)c1ccc(-n2ncc3c2CCCC3NC(=O)CN2CCOC2=O)cc1 (stereo unspecified) | 5.9% | -3.0 | ? | -0.2% | -7.3% | 0.2%
SMILES | miR-21 reporter | IL-2 act | Nrf2 inh | Nrf2 ARE act | A549 viability | ClpP mod
Clc1ccc(-c2csc3ncnc(Sc4nnnn4-c4ccccc4)c23)cc1 | / | / | / | / | / | -13.5%
Cc1ccc2cc(CN(CCO)Cc3nnnn3Cc3ccc(F)cc3)c(=O)[nH]c2c1 | 2.1% | -0.1 | -13.9% | 5.6% | 6.7% | -22.3%
COc1ccc(OC)c(NC(=O)C(C)OC(=O)c2cc3ccccc3[nH]2)c1 (stereo unspecified) | / | -2.1 | 18.4µM* | 5.6% | 2.2% | -11.1%
CCOc1ccc2nc(N3CCCC(C(=O)Nc4ccc(OC)c(Cl)c4)C3)sc2c1 (stereo unspecified) | -20.3% | / | ? | 0.5% | -7.0% | 1.9%
Cn1c(=O)cc(SCC(=O)N2CCN(c3ccc(F)cc3)CC2)c2ccc(Cl)cc21 | -1.0% | / | 8.6% | 7.4% | 1.0% | -0.5%
COc1ccc(NS(=O)(=O)c2cccc(C(=O)NCC(c3ccc(OC)cc3)N3CCCC3)c2)cc1 (stereo unspecified) | / | -0.6 | 4.2% | 3.7% | -16.7% | 28.2µM*
COc1ccc(N2C(=O)C(Cl)=C(Nc3ccccc3OC)C2=O)cc1 | -8.1% | 2.2 | -0.9% | 3.6%[9.22 µM] | -1.9% | 1.6%
Cc1c(C(=O)NCC2CCCO2)oc2ccc3c(c12)C(=O)CC(C)(C)O3 (stereo unspecified) | -32.9% | 0.2 | ? | -0.1% | -2.9% | 25.1µM*
CCC(C)NC(=O)Nc1ccc(Br)cc1 (stereo unspecified) | -24.9% | -2.9 | ? | 5.2% | 5.8% | /
N#Cc1c2c(c(NCCN3CCOCC3)n3c1nc1ccccc13)CCCC2 | 0.4% | -1.1 | 5.7% | 3.7% | -6.3% | ?
CN(Cc1ccccc1)C(=O)c1ccc(CSc2nc3cccnc3n2Cc2ccccc2)cc1 | ? | / | 20.6µM* | -4.8% | ? | 4.7%
CCCN(Cc1ccccc1)C(=S)Nc1ccc(OC(F)F)cc1 | -5.0% | -0.1 | 14.0% | -0.6%[9.22 µM] | 11.5% | 10µM*
COc1ccc(OC)c(C(=O)CC2OC(=O)c3ccccc32)c1 (stereo unspecified) | 5.6% | -3.6 | -5.5% | 12.6µM* | -9.6% | -5.4%
Cc1ccc(NC(=O)COc2ccc(Cl)cc2Cl)cc1S(=O)(=O)N1CCOCC1 | / | -5.4 | 20.6µM* | 3.7% | ? | ?
COc1ccc(NS(=O)(=O)c2ccc(NC(=O)c3ccc(CN4CCOCC4)cc3)cc2)cc1 | 0.6% | -0.8 | ? | 4.6% | -2.0% | /
CCOC(=O)c1nn(-c2ccc(F)cc2)c2nc(-c3ccccc3)c(C#N)c(=O)n12 | -5.1% | -0.8 | -5.1% | 0.0% | -8.5% | ?
CCCCCc1ccc(OCCCC[n+]2cccc(C)c2)c(CCCCC)c1 | -6.4% | -0.8 | ? | -2.6% | ? | /
Cc1cc(C)c(C#N)c(N2CCOCC2)n1 | -9.4% | -3.3 | / | -1.5% | -2.3% | 25.1µM*
Cc1ccc(S(=O)(=O)N2CCc3ccccc3C2)cc1 | -1.4% | -1.8 | -23.4% | 3.1% | 19.7% | -5.0%
Cc1cc(C)c2cc(CN(CCO)Cc3nnnn3Cc3ccc(F)cc3)c(=O)[nH]c2c1 | -3.6% | -2.4 | 11.5% | 0.4% | -4.1% | 20µM*
